The results in this text go back to PubChem BioAssay.

Calls of active or inactive are those of the source.

The subject of assay [1] is XIP peptide (Xip251-270) binding. Briefly: XIP fragment 251-270 binding compounds – biochemical, small-molecule microarray, fluorescence 635/667 nm, 0.1 µg/mL protein, primary screen (AID 1182). The following applies: fluorescent protein binding, 635 nm, higher = more signal, called active from +8 up or from −8 down.
Another assay has as its system XIP peptide (Xip251-270). Briefly: compounds binding XIP fragment 251-270 – biochemical, small-molecule microarray, fluorescence 635/667 nm, 0.5 µg/mL protein, primary screen (AID 1183). The following applies: fluorescence 635 nm, higher = more signal.
Assay [2] is described as follows: blood-stage malaria parasite viability loss – strain 3D7, DAPI fluorescence, 100 nL, primary screen (AID 1184).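 Further: parasites grown inside human red blood cells in medium with human serum.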 The following applies: P. falciparum 3D7 growth, 3 d, higher = more signal.
For assay [3], the target named is Homeobox protein Hox-A13 (Mus musculus) (UniProt Q62424). Briefly: disruptors of Hoxa13 oligonucleotide interaction – biochemical, fluorescence polarization, labeled oligonucleotide, primary screen (AID 1185). The following applies: Hoxa13:DNA binding, 15 min, higher = more signal, called active from +8 up or from −8 down. On the technique in general: In fluorescence polarisation assays a small probe gives low polarisation when free and higher when bound to something large.
Chain of Homeobox protein Hox-A13 (Mus musculus) (Q62424 whole entry, looked up): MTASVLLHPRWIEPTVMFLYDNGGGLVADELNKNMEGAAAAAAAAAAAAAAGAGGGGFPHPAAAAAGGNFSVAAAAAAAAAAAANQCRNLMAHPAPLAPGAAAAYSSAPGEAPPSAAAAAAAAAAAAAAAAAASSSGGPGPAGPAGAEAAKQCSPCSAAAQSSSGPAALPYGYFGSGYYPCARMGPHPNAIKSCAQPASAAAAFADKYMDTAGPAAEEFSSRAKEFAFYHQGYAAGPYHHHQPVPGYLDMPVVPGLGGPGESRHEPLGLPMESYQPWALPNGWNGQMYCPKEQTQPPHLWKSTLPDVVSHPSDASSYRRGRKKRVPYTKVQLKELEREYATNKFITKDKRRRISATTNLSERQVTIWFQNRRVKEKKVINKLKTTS

Turning to `C[C@H]1C=CCC(=O)OC[C@H](C)C(=O)N2CCC[C@H]2C(=O)OC1`, the composite z-score in assay [1] is 0.23 (inactive); with XIP peptide (Xip251-270), 0.476. Moreover, the z-score in assay [2] was 0.878; in assay [3], -0.266 (inactive).
The matching figures for `C#CCCCON=C1C[C@@H](O)[C@@H](O)[C@@H]2[C@@H]3C(=O)N(C[C@@H]4CCCO4)C(=O)[C@@H]3CC[C@@H]12`: 0.141 (inactive), 0.384, 1.38 and 0.866 (inactive).
For `Cc1ccc(C(C)C)n1C(=O)OC(C)(C)C`, the composite z-score in assay [1] is -0.488 (inactive); in the assay with XIP peptide (Xip251-270), -0.0079. For the same compound, the z-score in assay [2] was 0.271; in assay [3], 0.936 (inactive).
On to `CC(CCN1CCc2nc(-c3ccccc3)c(-c3ccccc3)cc2C1)=NOC(C)CN1CCCc2nc(C)c(C)cc21` (configuration not stated), for which the composite z-score is 0.161 (inactive) in assay [1] and 0.558 in the assay with XIP peptide (Xip251-270). For the same compound, the z-score is 0.5 in assay [2] and -9.97 (active) in assay [3].
As for `CCOC(=O)NN=C1C[C@@H](O)[C@@H](O)[C@@H]2[C@@H]3C(=O)N(c4ccc(F)cc4F)C(=O)[C@@H]3CC[C@H]12`, the composite z-score in assay [1] is 0.192 (inactive); with XIP peptide (Xip251-270), -0.119. Further, the z-score in assay [2] is -1.36; in assay [3] it was 1.14 (inactive).
As for `COC(=O)[C@H](C)NC(=O)CCC1CC(OC(=O)NCc2cccc3ccccc23)CC2(CCCC(COC(=O)NCCC(C)C)O2)O1` (some centres not stated), the results for the composite z-score (in assay [1]; in the assay with XIP peptide (Xip251-270)) were -0.477 (inactive) and 0.468, respectively. Also, the z-score in assay [2] was -1.57; in assay [3] it was -5.31 (inactive).
The matching figures for `CCOC(=O)[C@H](CC(C)C)NC(=O)CCC1CC(OC(=O)NCCc2ccc(F)cc2)CC2(CCCC(COC(=O)NCc3cccc(C(F)(F)F)c3)O2)O1` (some centres not stated): -0.0296 (inactive), 0.575, -0.748 and -6.52 (inactive).
As for `CC(CCN1CCCc2nc(C)c(C)cc21)=NOC[C@@H](O)COCc1ccco1`, the composite z-score in assay [1] was 4.43 (inactive); with XIP peptide (Xip251-270), 0.831. For the same compound, the z-score in assay [2] was 0.245; in assay [3], -8.38 (active).
Regarding `COC(=O)[C@@H]1CC[C@H](C)[C@@H](c2ccc(C)cc2)N1C(=O)c1ccc(C=NOC[C@@H](O)[C@H]2O[C@@H]3OC(C)(C)O[C@@H]3[C@H]2O)cc1`, the composite z-score in assay [1] is 0.102 (inactive); in the assay with XIP peptide (Xip251-270), 0.228. Besides, the z-score is -0.209 in assay [2] and -6.03 (inactive) in assay [3].
The matching figures for `COC(=O)CC=C[C@@H](C)[C@@H](C=NOC[C@@H](O)COCc1ccco1)OC`: 0.146 (inactive), 0.338, 0.715 and -0.341 (inactive).
With `COc1ccc(COC(=O)NN=C2C[C@@H](O)[C@@H](O)[C@@H]3[C@@H]4C(=O)N(c5cccc(Oc6ccccc6)c5)C(=O)[C@@H]4CC[C@H]23)cc1`, the composite z-score in assay [1] is -0.538 (inactive); in the assay with XIP peptide (Xip251-270), -0.255. Also, the z-score in assay [2] is -1.34; in assay [3] it was -3.81 (inactive).
Consider `COCC#Cc1ccc([C@@H]2N[C@H](C(=O)O)CC[C@H]2C)cc1`, for which the composite z-score in assay [1] was -0.238 (inactive); in the assay with XIP peptide (Xip251-270), -0.52. The z-score is 0.383 in assay [2] and -1.46 (inactive) in assay [3].
Turning to `C#CCCCON=C1[C@H]2CCn3c(=O)n([C@@H](CC)c4ccccc4)c(=O)n3[C@H]2[C@H](O)[C@@H]2O[C@H]12`, the composite z-score in assay [1] is 0.967 (inactive); in the assay with XIP peptide (Xip251-270), -0.226. For the same compound, the results for the z-score in assay [2] and in assay [3] were -0.9 and -3.68 (inactive), respectively.
The matching figures for `CC(CCC(=O)OC[C@H]1O[C@H](C#Cc2ccccc2)C=C[C@@H]1Oc1ccc(C)cc1)=NOC(C)CN1CCCc2nc(C)c(C)cc21` (some centres not stated): 0.687 (inactive), 0.529, -1.9 and -3.93 (inactive).
The matching figures for `COC(=O)C1=C(C)N(Cc2ccccc2)C2=C3C(=O)OCC[C@@H]3[C@@](O)(C(=O)OC)C(=O)N2[C@@H]1c1ccccc1`: 0.75 (inactive), -0.189, 0.964 and -0.987 (inactive).
The matching figures for `CC(C)=NO[C@@H](C)c1cn([C@H](CO)Cc2ccccc2)nn1`: -0.407 (inactive), 0.241, 0.412 and 1.06 (inactive).
Take `CCN1C(C)=C(C(=O)OC)[C@@H](c2ccccc2)N2C(=O)[C@](O)(C(=O)OC)CC(C(C)=O)=C12`: the composite z-score in assay [1] was 0.181 (inactive); with XIP peptide (Xip251-270) it was -0.218. Moreover, the values for the z-score in assay [2] and in assay [3] were 0.752 and 0.334 (inactive), respectively.
The matching figures for `O=C1C=C[C@@H](O)[C@@H]2[C@@H]3C(=O)N(C4CCCCC4)C(=O)[C@@H]3CC[C@@H]12`: 0.386 (inactive), 0.178, 0.307 and -0.431 (inactive).
The matching figures for `COc1ccc(O[C@H]2C=C[C@@H](c3ccccc3)O[C@@H]2COC(=O)NCc2cccc3ccccc23)cc1`: -0.318 (inactive), 0.143, -0.806 and 1.25 (inactive).
As for `COCOc1ccc(Br)cc1C(=O)C=Cc1ccc2c(c1)OCO2`, the results for the composite z-score (in assay [1]; in the assay on XIP peptide (Xip251-270)) were 0.268 (inactive) and 0.627, respectively. The z-score was -1.42 in assay [2] and -0.353 (inactive) in assay [3].
The matching figures for `COC(=O)CC=C[C@@H](C)[C@@H](C=NOC(C)CN1CCCc2nc(C)c(C)cc21)NS(=O)(=O)c1ccc(C)cc1` (some centres not stated): 0.364 (inactive), 0.624, 0.135 and -7.74 (inactive).
The matching figures for `COC(=O)C(C(=O)OC)C1CCCC(=O)C1` (configuration not stated): -0.0977 (inactive), 0.237, -0.468 and -0.243 (inactive).
The matching figures for `CO[C@H]1COC(=O)CC=C[C@@H](C)COC(=O)[C@H]2CCCN2C(=O)CC=C[C@H]1C`: 0.0735 (inactive), 0.286, 0.655 and -0.292 (inactive).
